Reference: the supplement of paper PMC6555819

tested on: VDR:RXRa (NR concentration 270 nM, RXRa partner concentration 90 nM); test: PBM binding z-score (relative to random genomic background probes); higher = stronger binding; sequences stand for … in GC…GCGATTGACAGCGTAGAATGAAGG
Procedure: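 Protein-binding microarray (Agilent 4x180K custom design, double-stranded 60-nt probes: 5' GC cap, 34-nt variable region, 24-nt constant primer region; full probe sequence given). Purified or IVT nuclear receptor:RXRα heterodimers (3:1 NR:RXRα, mostly 270:90 nM) or homodimers were incubated for 1 h in PBS with 2% milk and no ligand, then detected with Alexa488 antibodies. Fluorescence from o1-orientation probes (~5 replicates averaged) was converted to z-scores against 500 random hg19 background probes. Variable regions are seed direct-repeat (DR0–DR5) sites, all their single-nucleotide variants and half-site ablations.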

Row | Sequence | PBM binding z-score
1 | TTACCAAGGTGAGCTGAGGTCGCTGATCCAACTC | 2.9
2 | CCGACTGAGGCATAAGGTTACCATAAGCCAGCCC | 0.114
3 | CCCACTGGGCCAAAGGTCATTGATTCCAATGCTC | 4.73
4 | GCGACTGGGGCTAAGCAGGTTACCATAAGGTTGG | -0.0992
5 | CCTTACGGGTCACTCCAGGATATAGCATCGGAGT | 2.88
6 | ATCTCTAGGTAACCGAGTTCAGTGAATGCCGAAC | 5.27
7 | CCTTACGGGTCACTCCCGGTTATAGCATCGGAGT | 3.03
8 | GGAACGAGGGCATTCCAGTTGATAGCATGGCGAT | 2
9 | TCTGCTCGGTCAGTTGGTCAGCTAACGAGCTGCC | -0.549
10 | TCTTGTAGATCAGCAGGTTAGGAAAGCTGGCCAA | 0.153
11 | CCTACTCGGCCACGAAAGGTCATTGATTCAGTGA | 4.1
12 | TCAAGTAGGTTAGTCGGGGCATTCAGCCAACATA | 2.43
13 | AGAACGAGGGCAATGAGTTGATTGCACGGGTGGC | 5.07
14 | TCGAGTAGGTTAGTCGGGGCATTCAACCAACATA | 2.31
15 | TGAATGAGGTTATAAAATCAGGGAACGTTGCAAA | 0.918
16 | ACTTACGGGTCAACGAGGCTATAGCACGCGTATA | 6.74
17 | CCTAGCAGGCCAGGGTTACTCAAGCATTTCGCTT | -0.412
18 | TCATATGGGTAAATGCTAGGTGAAAGTCCGATCT | 0.528
19 | TGAAGGAGGTTAAAGATCAGGGAACGTGGCGTCG | 1.24
20 | GCTGCTACGTCAACTGATGGTCAGCTAAAGCTCG | -0.617

Row | Sequence | PBM binding z-score
21 | CCTCGGAGGACAGAGGGTCAGAGCTGTCCGCTTT | 0.544
22 | TCGAGTAGGTTAGTCCGGGCATTCAGCCAACATA | 0.223
23 | TCATATAGGTAAAAGGTGAACGTCGGTGTGGTAA | 1.79
24 | ATATGTAGGCTACATCCGGGTCATTCAGGCTATG | 2.92
25 | CGTCCAAGGTCAGAGGTCAGTGAAGAGATGACGG | 5.16
26 | CCTCGGAGGACAGAAGGTCTGAGCTGTCCGCTTT | -0.624
27 | AGAACGAGGGCAATGAGTTGAAAGCACGGGTGGC | 5.39
28 | CCGAGTCGGTTATGGGGCATTCAGGCAACGGTGA | -0.358
29 | TCATATAGGTAAATGTTAGGTGAAAGTCCGATCT | 1.23
30 | CGAACTAGGTCATTGACAGGACTGTGAATAGTAA | 1.65
31 | ACTAGTTGGTCAGCTGAGGTCACAGACAATTCGG | 4.25
32 | CTCTAAAGGTCGGTTGAGGTGAGTATACGGATAA | 2.42
33 | CGTCCAAGGCCAGCAGGTCAGTGAAAGCGACGTG | -0.178
34 | TGAAAGAGGTTAAAGATCAGGGAACGTGGCGTCG | 1.82
35 | CCTCGGAGGACAGAAGGTCAGACCTGTCCGCTTT | 1.05
36 | AGTCAAAGTTCACTAGGTAACGTAGGATTCAGCT | 3.71
37 | ATCGAAAAGTCGACGAGGTGAGTATACACCGTTT | 0.461
38 | ACCTCTAGGTAAAGATAGTTCAGTGAATGCAAAT | 0.302
39 | CCTAGTTGGTCAGGAGGTCGCACACCGGATATGA | 1.41
40 | TCATATAGGTACACAGGTGAAAGTCCGTAAGTTA | 1.32
